PubChem BioAssay (NCATS)
Records with an inconclusive call do not appear. Calls of active or inactive are those of the source. Calls come from the whole dose curve; as a rule, active = well fitted cell-killing curve with a large enough effect; inconclusive = small, poorly fitted or top-dose-only effect; inactive = flat fitted curve, though single readings scatter. Bridge positions count the residues as written; N and C are the ends. Square brackets hold non-standard residues; d marks the D form. Side chains are listed from the residue outwards. Peptide text beside a SMILES is read from it. * marks the point of attachment. Phg(4-OMe) = COc1ccc([C@H](N)C(=O)O)cc1; d(aIle) = CC[C@H](C)[C@@H](N)C(=O)O; d(aThr) = C[C@@H](O)[C@@H](N)C(=O)O; NMeF = CN[C@@H](Cc1ccccc1)C(=O)O; Isobutyryl = CC(C)C(=O)*

assay: J3T Cancer Cell Toxicity qHTS against the NCATS CANVASS Library (AID 1347371); conditions: J3T dog glioma viability, ATP luminescence, 72 h; series mostly up to 46.1 µM; activity change, negative = cytotoxicity: at the top concentration;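 for activity change, negative = cytotoxicity: J3T is a canine glioma cancer cell line seeded at 500 cells per well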
In short: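 Viability of the J3T glioma line from dog is scored by ATP luminescence after a 72 hr incubation with natural products.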
% is set by controls: 0 for no effect and ±100 for the full control effect; potency is the fitted concentration of half-maximal effect.

SMILES	activity change, negative = cytotoxicity	Potency	outcome
Cc1occ2c1C(=O)c1c(cc(O)c(O)c1O)C2=O	-30.6% (inactive)		
CCC(=O)CCCCC[C@@H]1NC(=O)[C@H]2CCCCN2C(=O)[C@H](C(C)C)NC(=O)[C@H](Cc2cn(OC)c3ccccc23)NC1=O		11.8 µM (active)	
C=C[C@@]1(C)CC[C@@H]([C@H](C)C(=O)/C=C/C(C)(C)O)O1		23.5 µM (active)	
C=CC(CCCCC)C1C(=O)NC(=O)C1C(=O)C1C(/C=C/C)C=CC2CC(C(=O)O)CC(C)C21 (centres undefined)	-19.3% (inactive)		
C=C1CC[C@@H](O[C@H]2C[C@@](O)([C@H](C)NC(=O)c3[nH]c(C)c(Cl)c3Cl)[C@H](O)[C@@H](C)O2)[C@@H]2C=C[C@H](C)C(/C(O)=C3/C(=O)[C@H](C(C)C)N([C@@H]4O[C@H](C)[C@H](OC(N)=O)[C@H](OC(C)=O)[C@@H]4OC)C3=O)[C@@H]12 (some centres undefined)	-6.03% (inactive)		
COc1ccc([C@@H]2CC(=O)c3c(cc(O)c(C/C=C(\C)CCC=C(C)C)c3O)O2)cc1			inactive [at 9.19 µM]
O=c1cc(-c2ccc(O)c(O)c2)oc2cc(O[C@@H]3O[C@H](CO)[C@@H](O)[C@H](O)[C@H]3O)cc(O)c12			inactive
CC[C@H](C)[C@H]1NC(=O)[C@@H](NC(=O)C(C)C)[C@@H](C)OC(=O)[C@H](COC(=O)CNC(C)=O)NC(=O)[C@@H]([C@@H](C)O)NC(=O)[C@H](Cc2ccccc2)N(C)C(=O)[C@H](c2ccc(OC)cc2)NC1=O (Isobutyryl-T[d(aIle)][Phg(4-OMe)][NMeF][d(aThr)]S([Gly-Ac]); ester 1-C)	5.29% (inactive)		
C[n+]1cc2cc(C(N)=O)[nH]c3c(=N)c(Cl)c(N)c1c23	-5.89% (inactive)		
C/C1=C/[C@@H](C)[C@H](O)[C@@H](O)/C=C/CC/C=C/C(=O)O[C@@H]1[C@H](C)C(=O)CCCC1CC(=O)NC(=O)C1	-11.5% (inactive)		
CC(=O)Oc1cc2c(c(OC(C)=O)c1C1CCc3cc(Cl)c(Cl)n31)C(=O)n1c-2cc(Cl)c1Cl (centres undefined)		13.2 µM (active)	
COc1ccc2[nH]c3c(c2c1)CCN1C[C@H]2C[C@@H](OC(=O)c4cc(OC)c(OC)c(OC)c4)[C@H](OC)[C@@H](OC)[C@H]2C[C@H]31	-19.3% (inactive)		
O[C@H]1c2ccccc2-c2c3c(cc4c2[C@@H]1NCC4)OCO3	-24.6% (inactive)		
C[C@]12CC[C@]3(C1)[C@H](CC2=O)C[C@@H](OC(=O)c1ccccc1)[C@H]1[C@](C)(C(=O)O)CCC[C@@]13C	-20% (inactive)		
CC(=O)O[C@H]1c2ccccc2-c2c3c(cc4c2[C@@H]1N(C(C)=O)CC4)OCO3	-4.48% (inactive)		
C=C[C@](Cl)(CBr)CCC=C(C)C	-22.1% (inactive)		
C=C1CC[C@@H](Br)C(C)(C)[C@]12CC=C(C)C(=O)C2	8.36% (inactive)		

SMILES	activity change, negative = cytotoxicity	Potency	outcome
COc1cc2c(cc1OC)[C@@H](c1ccc3c(c1)OCO3)C(C)C(C)C2=O (some centres undefined)	-10.5% (inactive)		
C[C@H]1C=C[C@H]2CCCC[C@@H]2[C@H]1C(=O)[C@H]1CC2=C(C(=O)O)CCN2C1=O			inactive
C/C(=C\[C@H](C)C(=O)/C=C/CC1CC(=O)NC(=O)C1)[C@@H]1OC(=O)/C=C/CC/C=C/C[C@@H](O)[C@@H]1C		3.72 µM (active)	
CC(C)[C@]12CC[C@@]3(C)[C@H](C)CC[C@H](O)[C@@]3(CC1)c1cc3c(cc12)[nH]c1ccccc13	1.45% (inactive)		
C/C=C1/CN2C3CC1C1C=CC(=O)N4c5ccccc5[C@@]3(C[C@@H]2C2=C[C@H]3C5CC6N(CC[C@@]67c6ccccc6N(C2=O)[C@@H]37)C/C5=C/C)[C@H]14 (some centres undefined)		20.9 µM (active)	
CC(C)=CCC[C@]12c3cc4c(cc3CC[C@@]1(C)[C@H](C)CC[C@@H]2O)[nH]c1ccccc14	1.86% (inactive)		
Oc1ccc(C2Oc3cc(O)c4c(c3[C@@H]2c2cc(O)cc(O)c2)[C@H]2C(c3ccc(O)cc3)c3c(O)cc5c(c3[C@H]2C4c2ccc(O)cc2)[C@H](c2cc(O)cc(O)c2)C(c2ccc(O)cc2)O5)cc1 (some centres undefined)	2.79% (inactive)		
COc1cc(O)c(C(=O)[C@@H]2[C@H](CC=C(C)C)C(C)=CC[C@H]2c2ccccc2)c(O)c1	-8% (inactive)		
COc1cc(/C=C/C(=O)OC[C@@H](Cc2ccc(O)c(OC)c2)[C@@H](COC(=O)/C=C/c2ccc(O)c(OC)c2)Cc2ccc(O)c(OC)c2)ccc1O	-19.4% (inactive)		
C=CC(CCCCC)C1C(=O)NC(=O)C1C(=O)C1C2C(C)CC(C(=O)O)CC2CC1(O)C(=O)/C=C/C (centres undefined)	0.887% (inactive)		
C[C@]12CCC[C@](C)(C(=O)O)[C@@H]1CC[C@@]1(C)c3cocc3CC[C@H]21	-3.44% (inactive)		
COc1c(O)cc2c(c1O)C(=O)c1c(coc1C)C2=O	-17.3% (inactive)		
CC(C)C[C@@H]1c2c(O)c(C=O)c(O)c(C=O)c2O[C@]2(C)C=C[C@@H](C(C)C)C[C@H]12			inactive
COc1cc2c(c(O)c1O)C(=O)c1c(coc1C)C2=O		26.4 µM (active)	
CO[C@H]1[C@@H](OC(=O)/C(C)=C\[C@@H]2O[C@@H]2[C@H]2O[C@H]2C)[C@H](O)[C@H](OCC23C[C@@H]4[C@H](C)CC[C@H]4C4(C=O)CC2C=C(C(C)C)C34C(=O)O)O[C@@H]1C (some centres undefined)	-10.1% (inactive)		
C/C=C/C1C=CC2CC(C)CC(C)C2C1C(=O)CC(=O)NC(CO)C/C=C/CCCCC (centres undefined)	-14% (inactive)		
CC[C@H]1[C@H](C)[C@H](c2cc(OC)c(OC)cc2OC)[C@@H](C)[C@H](c2cc(OC)c(OC)cc2OC)[C@@]12C=C(OC)C(=O)C=C2OC	-15.8% (inactive)		
